# Results filed as inconclusive are left out. Where a call stands in place of a potency, no number is given. Calls of active or inactive are those of the source. Unless noted, the call rests on the fitted dose curve; in most records, active means well fitted curve in the direction sought with a large enough effect in the repeat runs; inconclusive means weak or mixed curves; inactive means no such curve, though single readings can be large; an effect the other way counts as inactive or inconclusive.
# Assays:
# [1] = A CellTox Green Cytotoxicity Assay to monitor cytotoxicity in HEK293 cells - 16 hour (AID 1224888); further: nearly all actives have a fitted effect of over 35% in size; further: potency means the concentration at half of the fitted maximal effect
# Outline: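 Seeding of HEK293 cells together with cytotoxicity dye preceded a 5 h incubation at 37 C/5% CO2. Test compounds in DMSO were then added and fluorescence monitored across 40 h.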
# [2] = qHTS RealTime-Glo MT Cell Viability Assay in HepG2 cells - 0 hour (AID 1224889); further: nearly all actives have a fitted effect of over 50% in size; further: potency means the concentration at half of the fitted maximal effect
# Outline: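 Tox21 10K library screened in qHTS format on HepG2 cells carrying RealTime-Glo reagents. Compounds were added after a 5 h preincubation, and the luminescent signal from continuous culture was measured repeatedly during 40 h treatment.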
# [3] = A CellTox Green Cytotoxicity Assay to monitor cytotoxicity in HepG2 cells - 8 hour (AID 1224890); further: nearly all actives have a fitted effect of over 45% in size; further: potency means the concentration at half of the fitted maximal effect
# Outline: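 Nonlytic assay: viable cells exclude the dye, so fluorescence scales with cell death. HepG2 at 600 cells/well, compounds added after 5 h, signal read across 40 h.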
# [4] = qHTS assay to identify small molecule antagonists of the estrogen receptor alpha (ER-alpha) signaling pathway using the BG1 cell line in the presence of 0.1 nM 17-beta-estradiol - cell viability counter screen (AID 1259241); further: nearly all actives have a fitted effect of over 40% in size
# Outline: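 CellTiter-Fluor read (30 min, 37C) on ER-alpha/ERE-luc VM7Luc4E2 cells; 22 hr compound treatment; agonist 0.1 nM E2 final; same-well multiplex.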
# [5] = qHTS assay to identify small molecule antagonists of the androgen receptor (AR) signaling pathway using the MDA cell line in the presence of 0.5 nM R1881 - cell viability counter screen (AID 1259242); further: nearly all actives have a fitted effect of over 45% in size
# Outline: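 R1881 at 0.5 nM final stimulated MDA-kb2 cells during 16 hr compound treatment at 37C. Cytotoxicity read: CellTiter-Fluor fluorescence after 30 min.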
# [6] = molecular target: Estrogen receptor (Homo sapiens) (UniProt P03372); assay: qHTS assay to identify small molecule antagonists of the estrogen receptor alpha (ER-alpha) signaling pathway using the BG1 cell line in the presence of 0.1 nM 17-beta-estradiol (AID 1259244); further: nearly all actives have a fitted effect of over 50% in size
# Outline: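 VM7Luc4E2; 4xERE-luciferase; 0.1 nM E2 final; 22 h co-incubation, 37C; ONE-Glo luminescence after 30 min at room temperature.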
# [7] = qHTS assay to identify small molecule HDAC inhibitors (AID 1259364);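 further: wild-type HCT-116 cells with endogenous class I/II HDAC activity; top concentration of the series differs between compounds; nearly all actives have a fitted effect of over 45% in size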
# Outline: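 Relative class I and II HDAC activity is taken from the luminogenic signal in HCT-116 cells, with compound exposure 2 hr and reagent development 30 min at room temperature.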
# [8] = qHTS assay to identify small molecule HDAC inhibitors - cell viability counter screen (AID 1259365); further: series mostly up to about 92 µM; nearly all actives have a fitted effect of over 50% in size
# Outline: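 To flag cytotoxic hits, 1,500 wild-type HCT-116 cells per well, plated the day before, receive test compounds for 2hr at 37 C before CellTiter-Glo reagent and a luminescence read.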
# [9] = qHTS assay to identify small molecule agonists of the sonic hedgehog signaling (Shh) pathway - cell viability counter screen (AID 1259366); further: nearly all actives have a fitted effect of over 50% in size
# Outline: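 Fluorescence from CellTiter-Fluor reports live cells in this counter screen. NIH/3T3-derived Gli1-Luc reporter cells receive test compounds for 24hr at 37C; reagent goes in at 23hr.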
# [10] = qHTS assay to identify small molecule antagonists of the sonic hedgehog signaling (Shh) pathway - cell viability counter screen (AID 1259367); further: nearly all actives have a fitted effect of over 55% in size
# Outline: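 Seed 3T3 Gli1-Luc cells at 2,000 per well; incubate 4 hr; add compound in DMSO, then conditioned medium; incubate at 37C with 5% CO2; add CellTiter-Fluor after 23 hr; read fluorescence 1 hr later.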
# [11] = qHTS assay to identify small molecule agonists of the sonic hedgehog signaling (Shh) pathway (AID 1259368; calls by dose curve;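 further: NIH/3T3-derived 3T3Gli1-Luc cells carrying a stable Gli1-driven firefly luciferase reporter; series mostly up to about 92 µM; nearly all actives have a fitted effect of over 15% in size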)
# Outline: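 Mouse fibroblast (NIH/3T3) reporter cells with stably integrated Gli1-Luc were treated 24 hr with compound; firefly luciferase luminescence served as the read-out.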
# [12] = qHTS assay to identify small molecule antagonists of the sonic hedgehog signaling (Shh) pathway (AID 1259369; calls by dose curve; further: nearly all actives have a fitted effect of over 45% in size)
# Outline: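 Conditioned medium drives Shh signalling in 3T3Gli1-Luc cells; compounds in DMSO co-applied, 24hr at 37 C, then luciferase luminescence.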
# [13] = molecular target: Estrogen receptor beta (Homo sapiens) (UniProt Q92731); assay: qHTS assay to identify small molecule agonists of the estrogen receptor beta (ER-beta) signaling pathway (AID 1259377; active means well fitted activation curve with a large enough effect in the signal ratio in the repeat runs, not every such curve was filed as active; the % refers to the signal ratio)
# Outline: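 Screening used GripTite ER-beta-UAS-bla cells held in 2% charcoal-stripped FBS medium. After overnight (16 hr) compound incubation at 37C, beta-lactamase activity was detected with a FRET substrate by fluorescence.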
# [14] = molecular target: Estrogen receptor beta (Homo sapiens) (UniProt Q92731); assay: qHTS assay to identify small molecule antagonists of the estrogen receptor beta (ER-beta) signaling pathway (AID 1259378; active means well fitted inhibition curve with a large enough effect in the signal ratio in the repeat runs, not every such curve was filed as active; the % refers to the signal ratio)
# Outline: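 ER-beta-UAS-bla HEK293T cells in 2% charcoal-stripped FBS medium treated with compound plus 1nM final 17-beta-estradiol for 16 hr at 37C. Beta-lactamase reporter read by FRET substrate fluorescence after 2 hours at room temperature.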
# [15] = qHTS assay to identify small molecule agonists of the androgen receptor (AR) signaling pathway in the presence of an antagonist - cell viability counter screen (AID 1259379);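 further: MDA-kb2 human breast cancer cells carrying an MMTV luciferase reporter; series mostly up to about 92 µM; nearly all actives have a fitted effect of over 25% in size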
# Outline: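 A CellTiter-Fluor read-out measured viability of MDA-kb2 reporter cells (MMTV promoter with AR and GR response elements). Treatment: nilutamide 3.0uM final with compounds at 15 concentrations, 16 hr, 37C, 0% CO2.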
# [16] = qHTS assay to identify small molecule agonists of the estrogen receptor beta (ER-beta) signaling pathway - cell viability counter screen (AID 1259380); further: nearly all actives have a fitted effect of over 30% in size; further: potency means the concentration at half of the fitted maximal effect
# Outline: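 Cells used were ER-beta-UAS-bla HEK293T in medium with 2% charcoal-stripped FBS. They were treated for 16 hr at 37C. Viability came from CellTiter-Glo luminescence.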
# [17] = qHTS assay to identify small molecule antagonists of the estrogen receptor beta (ER-beta) signaling pathway - cell viability counter screen (AID 1259382); further: series mostly up to about 92 µM; nearly all actives have a fitted effect of over 55% in size
# Outline: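 Agonist-stimulated (1nM E2) ER-beta-UAS-bla HEK293T cells are incubated with library compounds for 16 hr at 37C. Cell viability is then assessed in the reporter-assay wells by adding CellTiter-Glo and reading luminescence after 30 min.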
# [18] = qHTS assay to identify small molecule phospholipidosis (PLD) inducers (AID 1259344; active means well fitted curve in the direction sought with a large enough effect; an effect the other way counts as inactive or inconclusive; further: potency means the concentration at half of the fitted maximal effect)
# Outline: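 Quantitative HTS in HepG2: compound plus LipidTOX Red dye for 24 h, paraformaldehyde fixation with Hoechst 33342, widefield high-content imaging; amiodarone as positive and DMSO as negative control.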
# Sequence of Estrogen receptor beta (Homo sapiens) (Q92731 whole entry, looked up): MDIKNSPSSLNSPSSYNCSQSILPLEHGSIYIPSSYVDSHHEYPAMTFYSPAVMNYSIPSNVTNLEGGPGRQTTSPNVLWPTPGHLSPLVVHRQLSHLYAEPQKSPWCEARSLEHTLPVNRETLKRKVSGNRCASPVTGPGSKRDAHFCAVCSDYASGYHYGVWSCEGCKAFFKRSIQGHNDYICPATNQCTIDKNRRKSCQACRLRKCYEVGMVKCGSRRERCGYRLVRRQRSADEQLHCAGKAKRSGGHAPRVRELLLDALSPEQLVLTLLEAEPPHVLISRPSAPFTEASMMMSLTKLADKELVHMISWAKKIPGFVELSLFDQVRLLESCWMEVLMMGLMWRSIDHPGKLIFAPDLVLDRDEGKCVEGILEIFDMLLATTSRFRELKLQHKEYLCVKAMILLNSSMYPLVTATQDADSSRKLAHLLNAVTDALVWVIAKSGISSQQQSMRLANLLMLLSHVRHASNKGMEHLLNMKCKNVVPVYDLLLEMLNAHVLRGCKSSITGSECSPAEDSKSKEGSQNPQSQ
# Sequence of Estrogen receptor (Homo sapiens) (P03372 whole entry, looked up): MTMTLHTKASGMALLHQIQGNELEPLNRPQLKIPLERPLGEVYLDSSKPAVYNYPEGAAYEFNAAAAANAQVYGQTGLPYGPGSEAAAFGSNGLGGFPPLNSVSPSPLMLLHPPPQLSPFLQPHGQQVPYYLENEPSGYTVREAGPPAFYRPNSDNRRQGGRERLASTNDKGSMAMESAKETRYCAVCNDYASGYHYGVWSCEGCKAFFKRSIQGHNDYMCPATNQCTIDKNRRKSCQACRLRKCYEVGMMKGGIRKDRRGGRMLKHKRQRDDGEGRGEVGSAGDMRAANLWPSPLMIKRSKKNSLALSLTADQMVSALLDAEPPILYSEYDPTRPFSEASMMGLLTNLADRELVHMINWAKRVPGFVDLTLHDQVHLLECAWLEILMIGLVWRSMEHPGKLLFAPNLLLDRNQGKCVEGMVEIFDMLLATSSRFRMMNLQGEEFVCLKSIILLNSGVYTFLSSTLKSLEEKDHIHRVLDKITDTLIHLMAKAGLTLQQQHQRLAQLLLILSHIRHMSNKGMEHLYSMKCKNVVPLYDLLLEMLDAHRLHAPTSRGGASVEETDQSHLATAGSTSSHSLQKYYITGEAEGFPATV
SMILES,Potency [1],Potency [2],Potency [3],outcome [4],outcome [5],outcome [6],Potency [7],outcome [8],outcome [9],outcome [10],outcome [11],Potency [12],Potency [13],outcome [14],outcome [15],Potency [16],outcome [17],Potency [18]
c1coc(Cn2cccc2)c1,inactive,inactive,inactive,inactive,inactive,inactive,inactive,inactive,inactive,inactive,inactive,inactive,inactive,inactive,inactive,inactive,inactive,–
O=C(O)/C=C(\CC(=O)O)C(=O)O,inactive,inactive,inactive,inactive,inactive,inactive,–,inactive,inactive,inactive,inactive,inactive,inactive,inactive,inactive,inactive,inactive,inactive
CN(C)CCC[C@@]1(c2ccc(F)cc2)OCc2cc(C#N)ccc21,inactive,inactive,inactive,inactive,inactive,inactive,inactive,inactive,inactive,inactive,–,–,–,–,inactive,2.98 µM (active),–,inactive
Cc1ccc(S(=O)(=O)NC(=O)NN2CC3CCCC3C2)cc1 (stereo not given),inactive,inactive,inactive,inactive,inactive,inactive,inactive,inactive,inactive,inactive,inactive,inactive,–,–,inactive,inactive,inactive,inactive
CC/C=C/CCCCCCCCCCOC(C)=O,inactive,inactive,inactive,inactive,inactive,inactive,inactive,inactive,inactive,inactive,inactive,inactive,inactive,inactive,inactive,inactive,inactive,–
CC(=O)SC[C@@H](C)C(=O)N1CCC[C@H]1C(=O)N[C@@H](Cc1ccccc1)C(=O)O,inactive,inactive,inactive,inactive,inactive,inactive,–,inactive,inactive,inactive,inactive,inactive,–,–,inactive,inactive,inactive,3.55 µM (active)
C/C=C(\C)C=O,inactive,inactive,inactive,inactive,inactive,inactive,inactive,inactive,inactive,inactive,inactive,inactive,inactive,inactive,inactive,inactive,inactive,–
CCOC(=O)CC(C(C)=O)C(C)=O,inactive,inactive,inactive,inactive,inactive,inactive,inactive,inactive,inactive,inactive,inactive,inactive,inactive,inactive,inactive,inactive,inactive,–
C[C@]12C=CC(=O)C=C1[C@@H](F)C[C@@H]1[C@@H]2[C@@H](O)C[C@@]2(C)[C@H]1CC[C@]2(O)C(=O)CO,inactive,10.7 µM (active),inactive,inactive,inactive,inactive,inactive,inactive,inactive,inactive,inactive,inactive,–,–,inactive,inactive,inactive,inactive
CCCCC(CC)COC(=O)CC#N (stereo not given),inactive,inactive,inactive,inactive,inactive,inactive,inactive,inactive,inactive,inactive,inactive,inactive,inactive,inactive,inactive,inactive,–,–
COC(=O)c1ccc(C(=O)O)cc1,inactive,inactive,inactive,inactive,inactive,inactive,inactive,inactive,inactive,inactive,inactive,inactive,inactive,inactive,inactive,inactive,inactive,–
CC(C)(C)C(=O)NCCCC(=O)O,inactive,inactive,inactive,inactive,inactive,inactive,inactive,inactive,inactive,inactive,inactive,–,–,–,inactive,inactive,–,inactive
C=CC(=O)OCC[N+](C)(C)C,inactive,inactive,inactive,inactive,inactive,inactive,inactive,inactive,inactive,inactive,inactive,inactive,inactive,inactive,inactive,inactive,–,–
CCCCC(CC)CCC(CC(C)C)OS(=O)(=O)O (stereo not given),inactive,inactive,inactive,inactive,inactive,inactive,inactive,inactive,inactive,inactive,–,inactive,inactive,inactive,inactive,inactive,inactive,inactive
CCCCN(CCCC)CCCCCCN(CCCC)CCCC,inactive,inactive,inactive,inactive,inactive,inactive,inactive,inactive,inactive,inactive,inactive,inactive,inactive,inactive,inactive,inactive,inactive,–
NS(=O)(=O)c1cc2c(cc1C(F)(F)F)NCNS2(=O)=O,inactive,inactive,inactive,inactive,inactive,inactive,inactive,inactive,inactive,inactive,inactive,inactive,–,–,inactive,inactive,inactive,inactive

SMILES,Potency [1],Potency [2],Potency [3],outcome [4],outcome [5],outcome [6],Potency [7],outcome [8],outcome [9],outcome [10],outcome [11],Potency [12],Potency [13],outcome [14],outcome [15],Potency [16],outcome [17],Potency [18]
CCCCc1ccc(Cl)cc1,inactive,inactive,inactive,inactive,inactive,inactive,inactive,inactive,inactive,inactive,inactive,inactive,inactive,inactive,inactive,inactive,–,–
COC(=O)N/N=C/c1c[n+]([O-])c2ccccc2[n+]1[O-],21.3 µM (active),inactive,26.8 µM (active),inactive,inactive,inactive,inactive,inactive,inactive,inactive,inactive,inactive,–,–,inactive,inactive,inactive,inactive
CC(O)CCCCn1c(=O)c2c(ncn2C)n(C)c1=O (stereo not given),inactive,inactive,inactive,inactive,inactive,inactive,inactive,inactive,inactive,inactive,–,inactive,–,–,inactive,inactive,inactive,inactive
CC(C)(C)C(=O)CCc1ccc(Cl)cc1,inactive,inactive,inactive,inactive,inactive,inactive,inactive,inactive,inactive,inactive,inactive,inactive,inactive,inactive,inactive,inactive,inactive,–
Cc1ccc(Br)cc1,inactive,inactive,inactive,inactive,inactive,inactive,inactive,inactive,inactive,inactive,–,inactive,–,–,inactive,inactive,inactive,–
O=C(O)COc1ccc2ccccc2c1,inactive,inactive,inactive,inactive,inactive,inactive,inactive,inactive,inactive,inactive,–,inactive,inactive,inactive,inactive,inactive,–,–
CCCCCCCCCCCCCCBr,inactive,inactive,inactive,inactive,inactive,inactive,inactive,inactive,inactive,inactive,inactive,inactive,inactive,inactive,inactive,inactive,inactive,–
COCCCOc1cc(C[C@@H](C[C@H](N)[C@@H](O)C[C@H](C(=O)NCC(C)(C)C(N)=O)C(C)C)C(C)C)ccc1OC,inactive,inactive,inactive,inactive,inactive,inactive,inactive,inactive,inactive,–,inactive,inactive,–,–,inactive,inactive,inactive,–
CC(C)(O)CCCC1=CCC(C=O)CC1 (stereo not given),inactive,inactive,inactive,inactive,inactive,inactive,inactive,inactive,inactive,inactive,–,inactive,–,–,inactive,inactive,inactive,–
CC(C)(C)OC(=O)c1ccccc1C(=O)O,inactive,inactive,inactive,inactive,inactive,inactive,inactive,inactive,inactive,inactive,–,inactive,–,–,inactive,inactive,inactive,–
CC(=O)c1ccc2ccc3ccccc3c2c1,inactive,inactive,inactive,inactive,inactive,inactive,inactive,inactive,inactive,inactive,inactive,inactive,–,–,inactive,–,inactive,–
CC(=O)Oc1ccc(C(C)=O)cc1,inactive,inactive,inactive,inactive,inactive,inactive,inactive,inactive,inactive,inactive,inactive,inactive,–,–,inactive,inactive,–,–
CCCCNCC,inactive,inactive,inactive,inactive,inactive,inactive,inactive,inactive,inactive,inactive,inactive,inactive,–,–,inactive,inactive,inactive,–
CO/N=C(\C(=O)O)c1csc(NC(=O)CCl)n1,inactive,inactive,inactive,inactive,inactive,inactive,inactive,inactive,inactive,inactive,inactive,inactive,–,–,inactive,inactive,inactive,–
C=CCOC(=O)CCCCCCCC,inactive,inactive,inactive,inactive,inactive,inactive,inactive,inactive,inactive,inactive,inactive,inactive,–,inactive,inactive,inactive,inactive,–
C/C=C(\C)C(=O)OC/C=C(\C)CCC=C(C)C,inactive,inactive,inactive,inactive,inactive,inactive,inactive,inactive,inactive,inactive,–,inactive,inactive,inactive,inactive,inactive,inactive,–

# Reference: PubChem BioAssay (Tox21)
